From the OligoGym collection

Biological target: OLFML2A
Assay: pooled miR-30 sensor sort-seq; sequence = guide strand
Settings: shRNA
Further: reference of the scale not given here.

Row | Sequence | sensor-assay potency score (higher = more potent)
1 | TAGTTGGTGACATAGATCCTGT | -0.519
2 | TTGTAGGGTAGCTTGTACATGT | -0.494
3 | TTTCCATAGTAGTAGTTGGTGA | -0.818
4 | TTGAGTTTCTCCATCTTCCACT | -0.593

Biological target: OLIG1
Assay: as above
Settings: shRNA

Row | Sequence | sensor-assay potency score (higher = more potent)
5 | TTGTTGATTCTGTACACCGTCA | -0.445
6 | TTGGTTTTCGTTTTTAAGCAAG | -1.05
7 | TTACCTATTTTAGTAAATCGGG | -0.775
8 | TCGGCTACTACCAACAACCAAA | -1.38
9 | TAGTAAATCGGGAACACTGGAT | -0.186
10 | TTAACGTCTGTAACAAATCGAA | -0.686
11 | TTGCTTTCTAAGAAACCCCCAG | -0.585
12 | TATGTAGCTCTTCAACTGCAAG | -1.7
13 | TACAGCTCTCCAAACAGCTGGT | -0.013
14 | TTTAAGAGCGAAAACTCTCTGC | -0.0663
15 | TAACGTCTGTAACAAATCGAAA | -1.41
16 | TACCTATTTTAGTAAATCGGGA | -0.985

Biological target: OMD
Assay: as above
Settings: shRNA

Row | Sequence | sensor-assay potency score (higher = more potent)
17 | TTGTGTGACATTCTTAGAGTAT | -0.365
18 | TTCATTGTAACCAAGAAGGAGT | -0.273
19 | TTTGAGTAAGTTCTAATCCTAT | -0.412
20 | TATTTCATTATTTTGTAGGTAT | 0.614
21 | TTGGTCATAGTCTTCATCCCAC | -0.0587
22 | TTTGTCGAAGTATTTTTCGGGT | -0.262
23 | TATAGGTTTTGTGAAGTCGTAA | -0.621
24 | TTAAATTCAATTCTGATCTTAT | -0.256
25 | TTTGTTGTGTCCAACACTGAGT | -0.557
26 | TTAGTTGTATTGTTTGACCATT | -0.906
27 | TAGTGCTTCGTTGTTCACCATA | -1.2
28 | TTGTAGTAGATTTGGAAGCTTA | -0.257

Biological target: OPRK1
Assay: as above
Settings: shRNA

Row | Sequence | sensor-assay potency score (higher = more potent)
29 | TAGCTGGAGAGAGCAGCTGTGC | -1.45
30 | TTGTAGTAACTAAAGCATCTGC | -0.405
31 | TTGGTTGCTGTCTTCATCTTTG | -0.766
32 | TATCTTGCACAGCACATCCCCA | -0.82
33 | TTTCGGACTCTGCTAGTGCTCT | -0.953
34 | TTGCTGTCTTCATCTTTGTGTA | -0.644
35 | TTCATGAAGAGGTCCCACCAGG | -0.714
36 | TTACTATCTTGCACAGCACATC | -1.6
37 | ATCACGAACATGACCAGCGAGT | -1.24
38 | AATAGCTGGAGAGAGCAGCTGT | 0.381
39 | TATCGGATGATCACGAACATGA | -0.746
40 | ATGACATCGACGTCTTCCCTGA | -0.669
